Assay outcomes: PubChem BioAssay, NMMLSC
RGS4-Gao reg – human RGS4-Galphao interaction regulation; P09471; Multiplexed bead flow cytometry, RGS4-Galphao binding; actives lie on both sides; binding response (% of control), % at 10 µM; 220,000 tested, 0.33% active; AID 1415; in the data active = binding response below about 49% or above about 150%; inactive = in between;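 also: fluorescent Galphao activated with aluminum fluoride binding bead-coupled RGS4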
Target sequence (P09471 whole entry, looked up): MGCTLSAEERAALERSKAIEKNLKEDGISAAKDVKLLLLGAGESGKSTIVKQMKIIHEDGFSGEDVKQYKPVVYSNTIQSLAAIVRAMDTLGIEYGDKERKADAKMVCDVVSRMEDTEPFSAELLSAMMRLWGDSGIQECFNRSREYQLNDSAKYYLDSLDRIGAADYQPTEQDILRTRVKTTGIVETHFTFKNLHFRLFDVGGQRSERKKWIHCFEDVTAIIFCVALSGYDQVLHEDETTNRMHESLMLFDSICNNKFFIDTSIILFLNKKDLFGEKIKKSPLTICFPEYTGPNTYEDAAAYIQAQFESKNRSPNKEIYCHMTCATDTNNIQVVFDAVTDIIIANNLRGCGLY
RGS8-Gao reg – human RGS8-Galphao interaction regulation | multiplexed bead flow cytometry, RGS8-Galphao binding; actives lie on both sides | 220,000 tested, 0.34% active | AID 1423 | response (percent of control binding), % at 10 µM | P09471; in the data active = response below about 60% or above about 140%; inactive = in between;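 also: Galphao activated as the GDP aluminium fluoride complex binding bead-coupled RGS8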
Avidin bead fluor – compound fluoresces at 488/530 nm on avidin beads; compound fluorescence 488/530 nm, flow cytometry; active compounds read high; fluorescence (KMESF) at 10 µM; 220,000 tested, 0.38% active; AID 1775; in the data active = fluorescence above about 47
RGS16-Gao – modulates binding between human RGS16 and Galphao; O15492+P09471; bead-based flow cytometry RGS16-Galphao binding, fluorescence; actives lie on both sides; binding response (% of control), % at 10 µM; 220,000 tested, 0.38% active; AID 1441;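 also: Galphao activated by GDP with aluminum fluoride before binding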
RGS7-Gao reg – regulators of human RGS7-Galphao interaction | binding response (% of control), % at 10 µM | 220,000 tested, 0.35% active | AID 1439 | Multiplexed bead flow cytometry, RGS7-Galphao binding; actives lie on both sides; in the data active = binding response below about 49% or above about 150%; inconclusive = no clear call, values can overlap the other calls; inactive = in between;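 also: fluorescent Galphao held in activated GDP-AlF4 state binding bead-coupled RGS7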
GSH fluor – compound fluoresces at 488/530 nm on GSH beads; fluorescence (KMESF) at 10 µM; AID 1776; GSH beads flow cytometry, compound fluorescence 488/530 nm; active compounds read high; 190,000 tested, 0.25% active; in the data active = fluorescence above about 89;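 also: glutathione beads carrying GST-tagged Bcl family fusion proteins plus one bare bead set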
RGS-Gao – modulates binding between human RGS4 and Galphao; shares compounds with RGS16-Gao; multiplexed bead flow cytometry, RGS–Galpha-o binding; RGS4–Galpha-o binding response, % at 10 µM; 1,600 tested, 99% active; AID 1504;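 also: fluorescently labeled Galpha-o bound to GDP with aluminium fluoride binding biotinylated RGS beads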
Avidin counter – counter-screen: compounds disrupting biotin binding to avidin beads; 1,700 tested, under 10 active; inhibition, % at 10 µM; shares compounds with RGS16-Gao; streptavidin beads, fluorescein-biotin binding, flow cytometry;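 active = inhibition above 50%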;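 also: median green fluorescence of gated singlet beads compared with DMSO control wells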
RGS8-Gao single – confirmation of regulators of human RGS8-Galphao interaction | shares compounds with RGS16-Gao | bead-based flow cytometry RGS8-Galphao binding, fluorescence; actives lie on both sides | binding response (% of control), % at 10 µM | 1,700 tested, 3% active | AID 1836; in the data active = binding response below about 72% or above about 130%; inactive = in between;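 also: Galphao activated as GDP AlF4 complex before binding bead RGS8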
RGS7-Gao confirm – confirmation of regulators of human RGS7-Galphao interaction; bead-based flow cytometry RGS7-Galphao binding; actives lie on both sides; response (percent of control binding), % at 10 µM; 1,700 tested, 7.8% active; shares compounds with RGS16-Gao; in the data active = response below about 75% or above about 130%; inactive = in between;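 also: fluorescent Galphao activated with GDP and aluminum fluoride binding bead-coupled RGS7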
RGS16-Gao conf – confirmation of regulators of human RGS16-Galphao interaction | AID 1838 | bead-based flow cytometry, RGS16-Galphao binding; actives lie on both sides | 1,700 tested, 4% active | shares compounds with RGS16-Gao | response (% of control binding), % at 10 µM; in the data active = response below about 74% or above about 130%; inactive = in between;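 also: Galphao activated as the GDP aluminium fluoride complex binding bead-coupled RGS16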
RGS4-Gao single – confirmation of regulators of human RGS4-Galphao interaction; RGS4-Galphao binding, multiplexed bead flow cytometry; actives lie on both sides; 1,700 tested, 4% active; binding response (% of control), % at 10 µM; AID 1840; shares compounds with RGS16-Gao; in the data active = binding response below about 74% or above about 130%; inactive = in between
RGS19-Gao conf – confirmation of regulators of human RGS19-Galphao interaction. bead-based flow cytometry RGS19-Galphao binding; actives lie on both sides. response (percent of control binding), % at 10 µM. shares compounds with RGS16-Gao. 1,700 tested, 5% active. AID 1841; in the data active = response below about 50% or above about 160%; inactive = in between
Of the large screens only hits and unclear results are named; the others gave an inactive call (follow-up assays come after a bar, where shown); [ ] = another dose, or the depositor's remark. Hits are enriched below; roughly 1.2% of the tested compounds scored in any of these assays. Unless noted, no rule for the calls is given here.

CC1(C)CCC(C)(C)NC(=S)N1	RGS16-Gao 15 | RGS-Gao 99 | Avidin counter inactive | RGS8-Gao single inactive | RGS7-Gao confirm 71 | RGS16-Gao conf inactive | RGS4-Gao single inactive | RGS19-Gao conf inactive
COc1ccc(Nc2nnc(SC(C(=O)Nc3cc(C)ccc3C)c3ccccc3)s2)cc1 (stereo not given)	none
CCCCOc1ccc(/C(O)=C2/C(=O)C(=O)N(CCCOC)C2c2ccncc2)cc1 (stereo not given)	none
CSC1=NSC2=NC(=O)/C(=C/c3coc4ccc(O)cc4c3=O)C(=N)N12	none
Cc1c(NC(=O)CNCc2ccc3c(c2)OCO3)c(=O)n(-c2ccccc2)n1C	RGS7-Gao reg inconclusive (no result: GSH fluor)
Oc1ccc(-n2cccc2/C=N/n2cnnc2)cc1	none
O=C(COC(=O)c1ccc2[nH]c3c(c2c1)CCCC3)Nc1ccc(Cl)cc1Cl	RGS16-Gao 182[activator] | RGS-Gao 107 | Avidin counter inactive | RGS8-Gao single inactive | RGS7-Gao confirm inactive | RGS16-Gao conf inactive | RGS4-Gao single inactive | RGS19-Gao conf inactive
O=c1oc2c(O)c(O)cc3c(=O)oc4c(O)c(O)cc1c4c23	RGS8-Gao reg 54, RGS7-Gao reg 31 | RGS-Gao 51
COc1ccc(CC2CCOC2=O)cc1 (stereo not given)	RGS16-Gao -31 | RGS-Gao 94 | Avidin counter inactive | RGS8-Gao single inactive | RGS7-Gao confirm inactive | RGS16-Gao conf inactive | RGS4-Gao single inactive | RGS19-Gao conf inactive
COC(=O)NCC(c1ccco1)N1CCN(c2ccc(F)cc2)CC1 (stereo not given)	none
CCN(CC)CCN1C(=O)c2ccccc2NC1c1ccccc1F (stereo not given)	RGS16-Gao 23 | RGS-Gao 88
CCCc1cc(-n2ccnc2)n2c(nc3ccccc32)c1C#N	RGS4-Gao reg 162[activator], Avidin bead fluor 84, RGS16-Gao 192[activator], RGS7-Gao reg 151[activator], GSH fluor 150 | Avidin counter inactive | RGS8-Gao single inactive | RGS7-Gao confirm inactive | RGS16-Gao conf inactive | RGS4-Gao single inactive | RGS19-Gao conf inactive
CC1(C)CC(=O)C(Br)=C(O)C1	RGS7-Gao reg inconclusive
COC(=O)C(NC(=O)c1ccccc1)=C(C)C	none
CC(Oc1cccc(Cl)c1)c1ccnc2nc(/N=C/N(C)C)nn12 (stereo not given)	none
O=C1/C(=C\c2ccc(O)c(O)c2)C(c2ccccc2)=NN1c1ccccc1	none
